ADAM10 inh – inhibitors of human ADAM10. AID 720582. recombinant ADAM10, EDANS/DABCYL FRET peptide cleavage, 3 h. inhibition, % at 7 µM. hit rate 0.62% among 370,000. O14672;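 active = inhibition above a per-campaign cutoff equal to the mean of compounds falling between control-based bounds plus 3 SD, cut at about 20% in these data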;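 also: 0% = DMSO wells while the 100% control is not disclosed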
ADAM17 inh – inhibitors of human ADAM17. P78536. recombinant ADAM17, EDANS/DABCYL FRET peptide cleavage. inhibition, % at 6.95 µM. hit rate 0.83% among 370,000;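 active = inhibition above the mean of compounds lying between control limits plus 3 SD, set per campaign, cut at about 8.5% in these data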;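 also: 0% = DMSO-only wells as the low control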
V-ATPase pH – yeast V-ATPase proton transport regulation by pHLuorin | S. cerevisiae, pHLuorin cytosolic pH fluorescence | response, % at 10 µM | hit rate 0.37% among 350,000; in the data active = response mostly above about 7.3%, no sharp cut-off; inactive = mostly below about 5.4%; also: actives read high
proKLK7 act – activators of human kallikrein-7 zymogen; P49862; purified proKLK7, EDANS-DABCYL substrate fluorescence; 100% is mature enzyme control, 0% vehicle; activation, % at 7 µM; hit rate 0.9% among 370,000; AID 652039;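 active = activation above the mean of all tested compounds plus 3 SD, computed per campaign excluding outliers beyond control limits, cut at about 13% in these data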
Target sequence (P49862 whole entry, looked up): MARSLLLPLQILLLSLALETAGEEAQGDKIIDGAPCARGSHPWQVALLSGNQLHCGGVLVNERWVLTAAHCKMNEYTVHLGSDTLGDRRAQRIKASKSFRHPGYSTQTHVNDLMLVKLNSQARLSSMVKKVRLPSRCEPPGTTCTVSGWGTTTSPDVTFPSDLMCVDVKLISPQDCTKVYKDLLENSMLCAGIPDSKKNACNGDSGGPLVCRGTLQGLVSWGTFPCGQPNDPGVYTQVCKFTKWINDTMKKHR
KLK7 act conf – proKLK7 activation, confirmation; hit rate 68% among 3,200; activation, % at 7 µM; shares compounds with proKLK7 act; purified proKLK7, EDANS-DABCYL substrate fluorescence; scaled: vehicle 0, mature enzyme 100;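 active = activation, as change over the incubation, above the mean of all tested compounds plus 3 SD, cut at about 13% in these data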
EDANS interfere – optically interferes with EDANS-DABCYL signal, flagging KLK7 hits | activation, % at 7 µM | EDANS-DABCYL substrate fluorescence interference, no enzyme, 4 h; solvent 0%, active enzyme control 100% | hit rate 80% among 3,200 | shares compounds with proKLK7 act | AID 686952;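 active = activation above the all-compound mean plus 3 SD, ignoring values outside control-based bounds, cut at about 4.8% in these data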;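 also: value is the 4 h activation minus the activation read at time zero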
K7 EDANS ctr – EDANS fluorescence interference in dose response, no enzyme; shares compounds with proKLK7 act; EDANS-DABCYL peptide fluorescence interference; EC50, µM; hit rate 20% among 250;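 active = compounds that raise the fluorescence signal in this interference counterscreen, with EC50 at or below 10 µM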;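 also: intact quenched peptide substrate alone read at 355 nm excitation and 520 nm emission; signal is fluorescence gain from T0 to T4 after four hours at room temperature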
The depositor's hits bear a star; i = inactive; nt = not tested or not shown. In the library only some 2.3% were active in any assay of this set; here they are far more common.

SMILES	ADAM10 inh	ADAM17 inh	V-ATPase pH	proKLK7 act	KLK7 act conf	EDANS interfere	others
O=C(COC(=O)c1ccccc1NCCO)NNC(=O)c1cccs1	i	-479	-2	38*	35*	37*
CCCCN(CC)Cc1c(O)ccc2c3c(c(=O)oc12)CCC3	i	i	1	62*	68*	72*
COC(=O)c1ccc(-c2nc3ccccc3[nH]2)cc1	i	i	2	43*	79*	73*
COC(=O)Cc1c(C)c2ccc(OC(C)C)cc2oc1=O	i	-324	2	8	nt	nt
Cn1c2ccccc2c2ncn(Cc3ccc(F)cc3)c(=O)c21	-27	-12	1	1	nt	nt
C[C@H](CO)N1C[C@H](C)[C@H](CN(C)S(=O)(=O)c2cn(C)cn2)Oc2ccc(NC(=O)Nc3ccc(C(F)(F)F)cc3)cc2CC1=O	15	8	-3	0	nt	nt
Cc1cc(=O)n2cc(-c3ccccc3)nc2[nH]1	-477	-115	2	16*	3	3
CCCNC(=O)c1cc(C2CCCCN2S(=O)(=O)c2ccc(OC)cc2)on1 (stereo unspecified)	-4	-3	nt	0	nt	nt
COC(=O)[C@@H](Cc1ccccc1)N[C@H](/C=C/c1ccccc1)[C@@H](O)Cc1ccccc1	2	1	nt	0	nt	nt
Brc1ccc(N2O[C@H]3C=C[C@@H]2C3)nc1	-19	-7	nt	0	nt	nt
Cc1ccccc1S(=O)(=O)N1CCCc2nc(-c3ccc(F)cc3)ccc21	2	1	nt	1	nt	nt
Nc1ccccc1/C=C/c1ccccc1N	i	i	0	85*	61*	66*
COc1ccc(C=CC(=O)c2ccc([N+](=O)[O-])cc2)cc1	-6	-4	-4	0	nt	nt
Cc1nn(-c2ccccc2)c(=O)c2ccccc12	0	-5	1	0	nt	nt
O=C(Nc1ccc2c(c1)OCO2)C1CC(c2ccc(Cl)cc2)=NO1 (stereo unspecified)	0	-2	-1	1	nt	nt
O=C1N/C(=C/c2ccc(N3CCOCC3)o2)C(=O)N1c1ccccc1	-27	-7	-1	20*	10	10*
COCCCNC(=O)C[C@H]1C[C@H](C(=O)N2CCOCC2)[C@@]2(C)c3[nH]c4cc(-c5ccco5)ccc4c3CCN2C1=O	i	-163	1	82*	95*	130*
COC(=O)[C@H](CC(C)C)NS(=O)(=O)N(Cc1ccccc1)[C@@H](CC(C)C)C(=O)OC	12	-4	-3	1	nt	nt
CC(=O)Nc1sc2c(c1-c1nc(-c3ccccc3)cs1)CCN(C(C)C)C2	-115	-34	nt	nt	nt	nt
O=C(NC1CCCN(Cc2ccc(Cl)cc2)C1)c1ccoc1 (stereo unspecified)	-2	-3	-3	0	nt	nt
Cc1ccccc1N1C(=O)CC(N(O)c2ccccc2)C1=O (stereo unspecified)	-5	4	3	363*	317*	330*
O=S(=O)(O)c1ccc(N2N=C(c3ccccc3)CC2c2ccccc2)cc1 (stereo unspecified)	i	i	-6	56*	72*	66*
C[C@]12c3[nH]c4cc(-c5ccco5)ccc4c3CCN1C(=O)[C@@H](CC(=O)NCc1ccco1)C[C@@H]2C(=O)N1CCCCC1	-451	-139	0	84*	45*	82*
N#CCC[C@@H]1CC[C@]2(CCCN(C(=O)c3ccno3)C2)O1	1	-2	nt	0	nt	nt
Cc1cc(=O)oc2c3c(cc(OCC(=O)NC(C)C)c12)OC(C)(C)CC3	i	i	-2	23*	47*	63*
SMILES	ADAM10 inh	ADAM17 inh	V-ATPase pH	proKLK7 act	KLK7 act conf	EDANS interfere	others
CCNC(=S)NNC(=O)c1cccn(Cc2ccc(Cl)cc2Cl)c1=O	-433	-58	-3	32*	31*	47*
CCc1cc2c(=O)c(-c3cscn3)coc2c(CN(C)C)c1O	i	-241	-2	30*	63*	71*
O=C(CSc1nnc(COc2ccccc2)n1-c1ccc(Cl)cc1)Nc1ccc2c(c1)OCCO2	17	7	nt	0	nt	nt
CCCN1CCN(C(=S)Nc2ccc3nc(N4CCN(CC)CC4)cc(C)c3c2)CC1	-428	-143	0	20*	4	6.5*
CCN(C)c1ccc(/C=N\n2nnnc2N)cc1	-381	-91	-3	13*	46*	43*
O=C(Nc1cccc(O)c1)c1cc2nc(-c3ccccc3)cc(-c3ccccc3)n2n1	-115	-21	7	96*	-63	-116
Nc1ccc2c(C(F)(F)F)cc(=O)oc2c1	i	i	-1	36*	88*	86*
CSc1ccc(-c2cc(=O)c3ccccc3o2)cc1	i	i	0	66*	68*	76*
Oc1ccc2ccccc2c1C=Nc1ccccc1-c1nc2ccccc2[nH]1	i	i	-2	38*	-43	-39
COC(=O)c1ccccc1NC1CC(=O)N(c2c(C)cccc2C)C1=O (stereo unspecified)	i	-265	-4	88*	48*	49*
COc1ccc(CCNC(=O)c2sc(=S)n(C)c2N)cc1	12	1	3	15*	15*	13*
Nn1c(SCC(=O)Nc2ccc(OCc3ccccc3)cc2)nnc1-c1cc(-c2ccc(F)cc2)n[nH]1	-3	2	nt	0	nt	nt
CC(C)n1nnnc1C1(C)CSCC(=O)N1Cc1cccc(F)c1 (stereo unspecified)	0	-1	nt	0	nt	nt
CCN1CCN(Cc2ccc(NC(=O)c3ccc(C)c(NC(=O)C(=O)c4c[nH]c5ccccc45)c3)cc2C(F)(F)F)CC1	18	7	4	-4	nt	nt
C[C@H]1CN(S(=O)(=O)C(C)(C)C)[C@@H](CCO)/C1=C\c1ccccc1	-12	0	nt	0	nt	nt
COC(=O)[C@]12C[C@H](CC(=O)N3CCCCC3)C(=O)N(Cc3ccc(Cl)cc3Cl)C1=C[C@H](C(C)C)O[C@@H]2C1CC1	2	-1	nt	1	nt	nt
Nc1ccc(-c2nc3ccc(N)cc3o2)cc1	i	i	-2	56*	70*	73*
COc1ccc(C(O)c2ncc(-c3cccc(C(F)(F)F)c3)[nH]2)cc1F (stereo unspecified)	6	4	nt	0	nt	nt
COc1ccc(-c2csc(-c3ccc(C(=O)O)cc3)n2)cc1	-479	-133	-8	22*	35*	53*
CC(=O)Oc1ccc([C@@H]2COc3c(ccc4c3C=CC(C)(C)O4)C2)c(OC(C)=O)c1	6	-1	2	0	nt	nt
Cc1ccc(N=Cc2c(O)c3ccccc3n(C)c2=O)cc1	-11	-5	-4	29*	-131	-103
